MITF primary = human MITF inhibition, primary screen; AID 1259374; inhibition, % at 2.6 µM; O75030; 0.91% of 650,000 active; AlphaScreen MITF homodimerization, bead proximity signal; in the data active = inhibition above about 50%;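 note: 0% = vehicle wells with protein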
TEAD-YAP inh = TEAD-YAP interaction inhibition; inhibition, % at 9.12 µM; 1.4% of 640,000 active; HEK-TIYL cells, TEAD-Gal4/YAP UAS-luciferase luminescence; in the data active = inhibition above about 32%;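 note: 0% = median of test compound wells and 100% = reference inhibitor wells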
FBW7 act = human FBW7 E3 ligase activation, primary screen; 0.13% of 650,000 active; AlphaScreen FBW7–phospho-cyclin E peptide binding, activator screen; normalized activity (activation), % at 26.1 µM; in the data active = normalized activity above about 1.9%;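 note: purified mutant Fbw7 with reduced substrate affinity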
Target sequence (Q969H0 whole entry, looked up): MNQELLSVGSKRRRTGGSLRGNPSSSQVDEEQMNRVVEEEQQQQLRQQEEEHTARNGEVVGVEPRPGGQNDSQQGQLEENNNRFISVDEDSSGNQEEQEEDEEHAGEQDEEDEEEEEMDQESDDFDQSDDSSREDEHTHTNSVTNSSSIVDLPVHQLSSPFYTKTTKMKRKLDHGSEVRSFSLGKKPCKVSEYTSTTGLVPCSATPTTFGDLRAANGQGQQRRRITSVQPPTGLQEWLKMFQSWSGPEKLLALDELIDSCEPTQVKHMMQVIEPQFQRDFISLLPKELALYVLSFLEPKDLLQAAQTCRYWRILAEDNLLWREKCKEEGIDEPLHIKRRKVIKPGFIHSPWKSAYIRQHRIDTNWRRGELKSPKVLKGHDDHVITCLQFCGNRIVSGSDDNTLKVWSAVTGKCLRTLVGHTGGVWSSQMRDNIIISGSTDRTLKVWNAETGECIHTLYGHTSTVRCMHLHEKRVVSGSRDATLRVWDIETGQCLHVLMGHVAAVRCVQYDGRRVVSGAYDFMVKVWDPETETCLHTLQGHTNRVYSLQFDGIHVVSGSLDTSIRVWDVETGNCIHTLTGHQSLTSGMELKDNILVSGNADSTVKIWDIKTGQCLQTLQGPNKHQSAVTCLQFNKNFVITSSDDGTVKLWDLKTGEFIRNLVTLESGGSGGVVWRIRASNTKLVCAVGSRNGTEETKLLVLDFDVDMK
GPR151 activ = activators of human GPR151; activation, % at 11.2 µM; PathHunter beta-arrestin GPR151 cells, luminescence; 1% of 650,000 active; in the data active = activation above about 4.9%;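 note: 0% = median of compound wells and 100% = cells with positive control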
* hit, by the source's call. Rows were chosen to be rich in hits. Some 3.5% of all compounds tested hit in one or more screens of this group.

SMILES | MITF primary | TEAD-YAP inh | FBW7 act | GPR151 activ
Cc1ccc(C2=NN(S(C)(=O)=O)C(c3ccccc3F)C2)cc1 (configuration not stated) | -3 | -40 | 0 | 0
O=C1ON=C(c2ccccc2)/C1=C/C=C/c1ccco1 | 38 | -8 | 0 | -1
c1cc2c(cc1Nc1nc(N3CCOCC3)nc(N3CCOCC3)n1)OCO2 | 3 | 4 | 0 | -1
C/C(=N\Nc1ccccc1[N+](=O)[O-])C1CC1 | 21 | -13 | -1 | 0
CCSC1=C(C#N)C(c2ccc(Cl)cc2)CC(=O)N1 (configuration not stated) | 4 | -2 | 0 | 0
Cc1cccc(NC(=O)c2cc([N+](=O)[O-])ccc2Cl)c1O | 10 | 33* | 1 | -2
CNC(=O)c1cncnc1Nc1cc(NC(=O)Cc2ccc(OC)cc2)ncc1C(F)(F)F | 7 | 54* | 0 | 1
COc1ccc2oc(-c3cccs3)cc(=O)c2c1 | 3 | 43* | 0 | -6
CCN(CC)S(=O)(=O)c1cccc(C(=O)Nc2ccc(O)cc2)c1 | 5 | 48* | 0 | -2
Cc1nn(-c2ccccc2)c(-n2cccc2)c1C(=O)NCc1ccccn1 | 10 | 1 | 0 | 0
CCCONS(=O)(=O)c1ccccc1[N+](=O)[O-] | -1 | 9 | 0 | 1
CN1CCN(C(=O)c2ccc(-c3nc(NC4CC4)c4ncn(-c5ccsc5)c4n3)cc2)CC1 | 2 | 49* | 0 | 0
COc1cc(/C=C2\Oc3c(ccc(O)c3CN3CCCCC3)C2=O)cc(OC)c1OC | 13 | 32* | 0 | 2
CCCCCCOC(=O)C1=C(C)NC(=O)NC1c1cccc(Br)c1 (configuration not stated) | -10 | -3 | 0 | 0
CCOc1ccc2nc(NC(=O)NC(=O)C(F)(F)F)sc2c1 | -4 | 63* | 0 | -2
Cc1cc(/C=C2/C(=N)N3C=CSC3=NC2=O)c(C)n1-c1ccccc1Cl | 4 | 92* | 0 | 1
CCOc1ccc(C(=O)CC2(O)C(=O)N(CCc3ccccc3)c3ccccc32)cc1 (configuration not stated) | 8 | 4 | 0 | -1
CSc1nnc(NC(=O)c2c(Cl)cccc2Cl)s1 | -1 | 3 | 0 | 1
CCOc1ccc(NCC(=O)N/N=C/c2ccccc2F)cc1 | 0 | 8 | 0 | 0
COc1ccccc1NC(=O)Cn1cnc2sc(C(=O)Nc3ccc(C(F)(F)F)cc3)c(C)c2c1=O | 6 | -6 | 2.2* | 0
O=C(O)c1ccc2c(c1)C1C=CCC1C(c1cccc([N+](=O)[O-])c1)N2 (configuration not stated) | 83* | 14 | -1 | 1
CS(=O)(=O)c1ncc(Cl)c(C(=O)C(C#N)c2nc3ccccc3s2)n1 (configuration not stated) | 4 | 74* | 0 | 0
Cc1cnc(Nc2nc3ccccc3n2C)nc1Nc1ccc2c(c1)OCO2 | 4 | 32* | 0 | 0
COc1cc(NC(=O)c2nn3c(c2Cl)NC(c2ccccc2)CC3C(F)(F)F)cc([N+](=O)[O-])c1 (configuration not stated) | -9 | -10 | 0 | 1
O=C(/C=C(\NCc1ccccc1)C(F)F)c1ccccc1O | 2 | 3 | 0 | 2
SMILES | MITF primary | TEAD-YAP inh | FBW7 act | GPR151 activ
Cc1ccc(S(=O)(=O)Nc2ccccc2C(=O)Nc2nc(-c3cccs3)cs2)cc1 | -3 | 0 | 0 | -1
Cc1ccn2cc(-c3ccc(F)cc3)nc2c1 | 13 | 73* | 0 | -11
CC(=O)NC(c1ccco1)c1cc([N+](=O)[O-])c2cccnc2c1O (configuration not stated) | 55* | -2 | 0 | -1
CCOC(=O)C1(CCSC)NC(c2cccs2)C2C(=O)N(CC)C(=O)C21 (configuration not stated) | 0 | 32* | 0 | -2
Cc1ccccc1NS(=O)(=O)c1ccc(N2CCCC2=O)cc1 | 4 | 47* | 0 | 0
Oc1ccc(CCNc2nc(NCc3cccnc3)nc3c2ncn3-c2ccsc2)cc1 | -252 | 1 | 0 | 0
c1ccc2[nH]c(CNc3nc(N4CCN(Cc5ccc6c(c5)OCO6)CC4)nc4c3ncn4-c3ccsc3)nc2c1 | -3 | 85* | 0 | 0
OC(c1cn2cc(-c3ccccc3)nc2s1)(C(F)(F)F)C(F)(F)F | -4 | 55* | 0 | -8
O=C(O)C/C(=C\c1ccc(N2CCOCC2)cc1)c1nc2ccccc2s1 | -4 | 75* | 0 | -1
CC(Cc1cccs1)NC(=O)NCc1cccs1 (configuration not stated) | 8 | -10 | 0 | -2
CC(C)/C=C1/CCCc2c1[nH]c1ccccc1c2=O | 3 | 42* | 0 | 3

Screening data as filed in PubChem.
